± gives the standard deviation of the averaged measurements.

The subject of the test is AEK1 (Tb927.3.2440). Briefly: percent reduction in TR-FRET probe signal relative to DMSO control; higher = stronger displacement of ATP-site probe (binding). To be noted: 1 µM; incubation time 1 h. (TR-FRET usually uses a lanthanide donor and a delayed reading to cut background.)
For `CN1CCN(Cc2ccc(-c3cnc4[nH]cc(-c5ccc6[nH]ccc6c5)c4c3)cc2)CC1`, the “percent reduction in TR-FRET probe signal” value (“percent reduction” for short) amounted to 11.2 ± 7.5%. `CN1CCN(c2ccc3nc(-c4c(N)c5c(F)cccc5[nH]c4=O)[nH]c3c2)CC1` [Dovitinib (TKI-258, CHIR-258)]: the “percent reduction” value is 16.9 ± 16%. On to `CC(C)CC(NC(=O)C(Cc1ccccc1)NC(=O)C(CCC(N)=O)NC(=O)C(Cc1ccc(O)cc1)NC(=O)C(C)NC(=O)CNC(=O)C(CCCCN)NC(=O)C(Cc1c[nH]c2ccccc12)NC(=O)C(NC(=O)C(Cc1c[nH]c2ccccc12)NC(=O)C(CCCCN)NC(=O)CNC(=O)C(CC(N)=O)NC(=O)C(CCC(=O)O)NC(=O)C(Cc1c[nH]c2ccccc12)NC(=O)C(NC(=O)C(Cc1c[nH]c2ccccc12)NC(=O)C(CO)NC(=O)CNC(=O)C1CCCN1C(=O)C(Cc1c[nH]c2ccccc12)NC(=O)C(CCC(N)=O)NC(=O)C(Cc1ccccc1)NC(=O)CNC(=O)C(N)Cc1c[nH]cn1)C(C)O)C(C)O)C(=O)NC(CCCCN)C(=O)NCC(=O)NCC(=O)NCC(=O)NCC(=O)NC(CO)C(=O)NC(CCCNC(=N)N)C(=O)NC(CCCNC(=N)N)C(=O)NC(CCCNC(=N)N)C(=O)NC(CCCNC(=N)N)C(=O)NC(CCCNC(=N)N)C(=O)NC(CCCNC(=N)N)C(=O)NC(CCCNC(=N)N)C(=O)NC(CCCNC(=N)N)C(=O)NC(CCCNC(=N)N)C(=O)O` (configuration not stated), for which the “percent reduction” value was -15.1 ± 6.2%. As for `COc1cc(OC)c(/C=C/S(=O)(=O)Cc2ccc(OC)c(NCC(=O)[O-])c2)c(OC)c1.[Na+]`, the “percent reduction” value is -3.78 ± 11%.

Take `COc1cc2c(Oc3ccc(NC(=O)C4(C(=O)Nc5ccc(F)cc5)CC4)cc3F)ccnc2cc1OCCCN1CCOCC1`: the “percent reduction” value is 56 ± 11%. Regarding `CCN1CCN(Cc2ccc(-c3cc4c(N[C@H](C)c5ccccc5)ncnc4[nH]3)cc2)CC1`, the “percent reduction” value amounted to 12.6 ± 16%. To `CNC(=O)c1nn(C)c2c1C(C)(C)Cc1cnc(Nc3ccc(N4CCN(C)CC4)cc3)nc1-2` belongs -3.55 ± 7.5%. As for `C[C@@H]1COCCN1c1cc(C2(S(C)(=O)=O)CC2)nc(-c2cccc3[nH]ccc23)n1`, the “percent reduction” value is 0.253 ± 7.1%. In the case of `CN(c1ncccc1CNc1nc(Nc2ccc3c(c2)CC(=O)N3)ncc1C(F)(F)F)S(C)(=O)=O.O=S(=O)(O)c1ccccc1`, the “percent reduction” value was 37.1 ± 14%. As to `Cc1cnc(Nc2ccc(OCCN3CCCC3)cc2)nc1Nc1cccc(S(=O)(=O)NC(C)(C)C)c1`, the “percent reduction” value turned out to be 31.6 ± 15%. With `COc1cc2c(Nc3ccc(NC(=O)c4ccccc4)cc3)ncnc2cc1OCCCN1CCOCC1`, the “percent reduction” value was found to be 4.13 ± 16%. Consider `COc1ncc(-c2cc(-c3ncc(CN4C[C@@H](C)O[C@@H](C)C4)o3)c3cn[nH]c3c2)cc1NS(C)(=O)=O`, for which the “percent reduction” value is -2.16 ± 6.2%. With `COC(=O)c1ccc2c(c1)NC(=O)/C2=C(\Nc1ccc(N(C)C(=O)CN2CCN(C)CC2)cc1)c1ccccc1` [Nintedanib (BIBF 1120)], the “percent reduction” value is 9.58 ± 14%.

On to `COc1ccc(-c2ccc3c(N4CCOC[C@@H]4C)nc(N4CCOC[C@@H]4C)nc3n2)cc1CO`, for which the “percent reduction” value is -7.43 ± 5.2%. As to `CN(c1ncccc1CNc1nc(Nc2ccc3c(c2)CC(=O)N3)ncc1C(F)(F)F)S(C)(=O)=O`, the “percent reduction” value came to 46.8 ± 0.66%.

Consider `CNS(=O)(=O)C[C@H]1CC[C@H](N(C)c2ncnc3[nH]ccc23)CC1.O=C(O)/C=C\C(=O)O` [Oclacitinib], for which the “percent reduction” value came to 6.94 ± 17%. As for `CC(C)CC(=O)Nc1n[nH]c2c1CN(C(=O)C1CCN(C)CC1)C2(C)C`, the “percent reduction” value is -0.07 ± 7.6%.

On to `Cc1ccc2nc(NCCN)c3ncc(C)n3c2c1`, for which the “percent reduction” value is -7.43 ± 3.5%. Regarding `C[C@@H](N)[C@H]1CC[C@H](C(=O)Nc2ccncc2)CC1.Cl.Cl`, the “percent reduction” value amounted to 2.66 ± 6.8%.

On to `CCCCCCCCCCCCCCCCOP(=O)([O-])OCC[N+](C)(C)C` [Miltefosine], for which the “percent reduction” value worked out at 4.96 ± 18%. As to `Cl.Cl.Clc1ccc(Nc2nnc(Cc3ccncc3)c3ccccc23)cc1` [Vatalanib (PTK787) 2HCl], the “percent reduction” value came out at 4.61 ± 8.7%. On to `COc1ccc(C(=O)Nc2sc3c(c2C(N)=O)CCCC3)cc1OC`, for which the “percent reduction” value came out at 1.85 ± 1.5%. Turning to `COc1ccc(S(=O)(=O)N(C(C)=O)c2ccccc2/C=C/c2cc[n+]([O-])cc2)cc1`, the “percent reduction” value was -0.117 ± 12%.

In the case of `CN1CCCN(C(=O)c2cccc(-c3ccc(/C=C4/C(=O)Nc5ccc(Cl)cc54)o3)c2)CC1.Cl`, the “percent reduction” value was -0.203 ± 9.8%. Next, `CC[C@@H]1C(=O)N(C)c2cnc(Nc3ccc(C(=O)NC4CCN(C)CC4)cc3OC)nc2N1C1CCCC1`: -1.92 ± 12%; `O=C1NC(=O)C(c2cnc3ccccn23)=C1c1cn2c3c(cc(F)cc13)CN(C(=O)N1CCCCC1)CC2`: -14.7 ± 8.7%.

Regarding `COc1cc(N2CCC(N3CCN(C)CC3)CC2)ccc1Nc1ncnc(Nc2ccccc2S(=O)(=O)C(C)C)n1`, the “percent reduction” value was -6.14 ± 6.2%. For the compound `COc1cc(-c2cc(-c3ccc(N4CCNCC4)cc3)cnc2C)cc(OC)c1OC`, the “percent reduction” value is -4.94 ± 0.48%.

For the compound `CNC(=O)c1cc(Oc2ccc(NC(=O)Nc3ccc(Cl)c(C(F)(F)F)c3)cc2)ccn1.Cc1ccc(S(=O)(=O)O)cc1` [Sorafenib Tosylate], the “percent reduction” value was determined as 17 ± 12%. Consider `CC(C)Nc1cc(-c2c[nH]c(C(=O)N[C@H](CO)c3cccc(Cl)c3)c2)c(Cl)cn1`, for which the “percent reduction” value stood at 0.153 ± 2.1%. For `CC(=O)Nc1cccc(-n2c(=O)n(C3CC3)c(=O)c3c(Nc4ccc(I)cc4F)n(C)c(=O)c(C)c32)c1`, the “percent reduction” value is 4.31 ± 12%.

With `Cc1cc(Nc2nc(N[C@@H](C)c3ncc(F)cn3)ncc2Cl)n[nH]1`, the “percent reduction” value is 56.5 ± 16%. For the compound `COc1cc(F)c(F)c(Nc2ccc(I)cc2F)c1NS(=O)(=O)C1(C[C@H](O)CO)CC1` [Refametinib (RDEA119, Bay 86-9766)], the “percent reduction” value was -1.27 ± 14%.

With `CC(O)C(=O)O.CC(O)C(=O)O.CN1CCN(c2ccc3nc(-c4c(N)c5c(F)cccc5[nH]c4=O)[nH]c3c2)CC1` [Dovitinib (TKI-258) Dilactic Acid], the “percent reduction” value was 10.5 ± 12%.

Take `O=C(O)[C@]1(Cc2cccc(Nc3nccs3)n2)CC[C@@H](Oc2cccc(Cl)c2F)CC1`: the “percent reduction” value worked out at 19.3 ± 12%.

As to `COc1cc2c(c(OC)c1OC)-c1c(cc3c(c1OC)OCO3)C[C@@H](C)[C@@H](C)C2` [Schisandrin B (Sch B)], the “percent reduction” value came out at 13.6 ± 28%.

For `Nc1nc(N)c(N=O)c(OCC2CCCCC2)n1`, the “percent reduction” value was -2.92 ± 9%.
